The list shows a part of the results. The source made the active and inactive calls. Unless noted, no stated cut-off is given here; in the data, active means activity above about 50%; inactive means the rest.
What was measured:
[1] = target: Tumor necrosis factor receptor superfamily member 10B (Homo sapiens) (UniProt O14763); assay: caspase-8 TRAIL sensitization, hit retest, confirmation, cell-based, NB7+caspase-8, with/without TRAIL, luminescence panel (AID 651596); details: NB7 neuroblastoma + caspase-8, TRAIL sensitization, luminescence viability, with TRAIL, mean of runs, at 10 µM, stronger effect = higher value
[2] = as above; details: NB7 neuroblastoma + caspase-8, without TRAIL, luminescence viability, without TRAIL, mean of runs, at 10 µM
[3] = target: Tumor necrosis factor receptor superfamily member 10B (Homo sapiens) (UniProt O14763); assay: TRAIL sensitizers in caspase-8 expressing neuroblastoma cells, dose response, NB7 cells plus caspase-8, luminescence, panel (AID 652002); details: NB7 neuroblastoma +caspase-8, TRAIL sensitization, luminescence viability, NB7+Caspase-8, with TRAIL, run 1; at 12.5 µM (top of the series)
[4] = target: Tumor necrosis factor receptor superfamily member 10B (Homo sapiens) (UniProt O14763); assay: as above; details: NB7 neuroblastoma +caspase-8, TRAIL sensitization, luminescence viability, NB7+Caspase-8, with TRAIL, run 2; at 12.5 µM (top of the series)
[5] = as above; details: NB7 neuroblastoma +caspase-8, no TRAIL, compound-alone cytotoxicity counter-screen, luminescence viability, NB7+Caspase-8, run 1; at 12.5 µM (top of the series) unless noted
[6] = as above; details: NB7 neuroblastoma +caspase-8, no TRAIL, compound-alone cytotoxicity counter-screen, luminescence viability, NB7+Caspase-8, run 2; at 12.5 µM (top of the series) unless noted
[7] = target: COP9 signalosome complex subunit 5 (Homo sapiens) (UniProt Q92905); assay: Csn5 deneddylation inhibitors, confirmation, biochemical, fluorescence polarization, single concentration, SCF-Nedd8OG substrate (AID 720654; in the data active means inhibition above about 50%;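 further: 0% = DMSO with enzyme and 100% = no enzyme wells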); details: Csn5 deneddylation of SCF-Nedd8OG, 90 min, at 16.6 µM, stronger effect = higher value
[8] = target: 72 kDa type IV collagenase (Homo sapiens) (UniProt P08253); assay: MMP-2 protease inhibition counter-screen, confirmation, counter-screen for CSN deneddylation inhibitor project, biochemical, fluorescence, single concentration (AID 720655;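 active means corrected plate-normalized z-score of 5 or more, or -5 or less, or inhibition of 15% or more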;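 further: plate controls were DMSO wells with enzyme for no effect and buffer wells lacking MMP-2 for full effect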); details: recombinant MMP-2, FRET substrate fluorescence, 60 min; at 16.6 µM
Prothrombin (Bos taurus) = Prothrombin (Bos taurus) (UniProt P00735); assay: bovine thrombin inhibition counter-screen, confirmation, counter-screen for CSN deneddylation inhibitor project, biochemical, fluorescence polarization, single concentration (AID 720656;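 active means inhibition at or above a set limit, with a fluorescence interference ratio between 0.5 and a set maximum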); details: bovine thrombin cleavage of Ub4-pepOG, at 16.6 µM, stronger effect = higher value
Prothrombin (Bos taurus), sequence (P00735 whole entry, looked up): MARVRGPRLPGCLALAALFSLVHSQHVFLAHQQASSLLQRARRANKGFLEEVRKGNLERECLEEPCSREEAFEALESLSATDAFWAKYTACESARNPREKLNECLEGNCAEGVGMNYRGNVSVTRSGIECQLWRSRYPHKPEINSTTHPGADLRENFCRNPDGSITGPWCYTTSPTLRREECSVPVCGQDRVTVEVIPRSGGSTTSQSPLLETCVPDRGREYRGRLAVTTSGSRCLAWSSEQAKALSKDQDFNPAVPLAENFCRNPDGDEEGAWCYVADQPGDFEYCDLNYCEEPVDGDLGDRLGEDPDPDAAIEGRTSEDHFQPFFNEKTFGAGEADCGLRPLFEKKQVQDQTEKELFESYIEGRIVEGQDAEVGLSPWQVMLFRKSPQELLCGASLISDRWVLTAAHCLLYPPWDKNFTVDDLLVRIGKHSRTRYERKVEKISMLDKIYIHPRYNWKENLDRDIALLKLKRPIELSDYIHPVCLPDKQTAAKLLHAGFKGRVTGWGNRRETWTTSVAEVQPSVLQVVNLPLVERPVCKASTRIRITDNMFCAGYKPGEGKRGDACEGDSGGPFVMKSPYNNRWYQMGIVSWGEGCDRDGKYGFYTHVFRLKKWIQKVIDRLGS

Tumor necrosis factor receptor superfamily member 10B (Homo sapiens), sequence (O14763 whole entry, looked up): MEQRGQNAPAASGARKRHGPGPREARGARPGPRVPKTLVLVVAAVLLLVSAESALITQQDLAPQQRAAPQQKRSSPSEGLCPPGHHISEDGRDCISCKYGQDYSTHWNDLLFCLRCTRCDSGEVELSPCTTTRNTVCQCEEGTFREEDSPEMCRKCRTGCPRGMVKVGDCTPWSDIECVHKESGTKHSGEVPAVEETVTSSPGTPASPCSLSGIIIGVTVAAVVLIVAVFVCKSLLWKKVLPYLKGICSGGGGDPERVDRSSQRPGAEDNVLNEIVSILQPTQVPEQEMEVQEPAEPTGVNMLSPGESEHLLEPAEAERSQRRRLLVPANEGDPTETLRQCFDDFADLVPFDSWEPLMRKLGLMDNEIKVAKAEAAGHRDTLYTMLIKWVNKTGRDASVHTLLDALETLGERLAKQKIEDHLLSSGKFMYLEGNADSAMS
COP9 signalosome complex subunit 5 (Homo sapiens), sequence (Q92905 whole entry, looked up, one chain of several): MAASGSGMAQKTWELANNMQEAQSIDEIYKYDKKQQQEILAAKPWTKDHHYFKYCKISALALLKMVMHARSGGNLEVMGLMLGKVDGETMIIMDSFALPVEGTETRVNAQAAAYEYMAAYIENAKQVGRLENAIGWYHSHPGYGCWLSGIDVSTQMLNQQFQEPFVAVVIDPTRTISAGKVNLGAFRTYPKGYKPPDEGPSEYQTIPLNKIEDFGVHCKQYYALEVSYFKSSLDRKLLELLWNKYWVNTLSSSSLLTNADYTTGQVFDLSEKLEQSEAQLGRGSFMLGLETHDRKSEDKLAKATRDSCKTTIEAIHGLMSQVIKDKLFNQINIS
72 kDa type IV collagenase (Homo sapiens), sequence (P08253 whole entry, looked up): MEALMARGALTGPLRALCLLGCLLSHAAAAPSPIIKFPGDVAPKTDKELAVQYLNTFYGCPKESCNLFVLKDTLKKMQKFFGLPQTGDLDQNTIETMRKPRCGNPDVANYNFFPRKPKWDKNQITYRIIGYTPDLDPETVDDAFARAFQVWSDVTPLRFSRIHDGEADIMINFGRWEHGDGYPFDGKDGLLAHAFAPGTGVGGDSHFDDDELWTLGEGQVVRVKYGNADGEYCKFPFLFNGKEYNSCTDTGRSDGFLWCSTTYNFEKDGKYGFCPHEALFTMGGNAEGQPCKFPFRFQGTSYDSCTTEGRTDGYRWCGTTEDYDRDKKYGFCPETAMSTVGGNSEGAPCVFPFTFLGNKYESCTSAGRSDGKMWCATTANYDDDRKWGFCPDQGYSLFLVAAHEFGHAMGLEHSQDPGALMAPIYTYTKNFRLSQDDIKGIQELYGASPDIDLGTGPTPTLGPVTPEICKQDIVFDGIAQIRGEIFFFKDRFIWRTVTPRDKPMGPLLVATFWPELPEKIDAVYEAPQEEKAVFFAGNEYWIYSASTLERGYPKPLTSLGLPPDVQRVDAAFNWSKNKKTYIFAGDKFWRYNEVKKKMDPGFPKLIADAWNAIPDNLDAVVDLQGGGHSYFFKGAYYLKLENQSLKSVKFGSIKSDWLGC

SMILES | activity [1] | activity [2] | activity, % sensitization [3] | activity, % sensitization [4] | activity, % sensitization [5] | activity, % sensitization [6] | inhibition [7] | inhibition [8] | inhibition (Prothrombin (Bos taurus))
Cc1cc(-c2ccccc2)nc(Nc2nc3c(C)cccc3c(=O)[nH]2)n1 | 59.1% | 38% | 41.7% | 10.5% | 22.2% | 5.22% |  |  | 
Cc1ccc(-n2nnc(-c3cccnc3Cl)n2)cc1 | 56.4% | 47.5% | 33.6% | -11.1% | 12% | -10.2% |  |  | 
C/C(=N\NC(=O)c1n[nH]c2c1CCC2)c1ccco1 | 55.8% | 51.4% | 28.7% | 33.5% | 27.9% | 24.1% |  |  | 
c1ccc(-c2cnc(-c3ccccn3)nn2)cc1 | 61.4% | 53.5% | 26.5% | 46.5% | 52.7% | 36.1% |  |  | 
O=C(CSc1nc2ccccc2c(=O)[nH]1)Nc1nc(-c2ccc(Br)cc2)cs1 |  |  |  |  |  |  | 105% (active) | 16.9% (active) | -37.2% (inactive)
Nc1ccccc1C(=O)NN=Cc1cccc([N+](=O)[O-])c1 | 66.6% | 42.9% | 44.8% | 53.8% | -5.65% | 35.3% |  |  | 
O=c1[nH]c(N/N=C\c2ccc3c(c2)OCO3)nc2ccccc12 | 53.6% | 50.5% | 33.9% | 44.5% | 38.2% | 35.1% |  |  | 
O=c1[nH]c(=S)[nH]c2c1C(c1ccc(Cl)c(Cl)c1)OC(CCc1ccccc1)C2 (stereo unspecified) | 57.9% | 37.3% | -9.52% | -15.8% | -5.58% | 14% |  |  | 
c1ccc(Nc2nnc(-c3cccnc3)s2)cc1 | 57.6% | 40.5% | 46.2% | 42.2% | -5.23% | -13.3% |  |  | 
